Source: PubChem BioAssay AID624330 (Southern Research Specialized Biocontainment Screening …, 2012)
The campaign covered roughly 340,000 compounds. About 2,100 (0.62%) were called active.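 Rule for the calls: active = first-screen hits whose inhibition reached a set limit at any dose in the follow-up dose series; inconclusive = inhibition above the set first-screen limit but never retested; inactive = the rest.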 These entries were drawn from the full list. Potency and affinity values are given separately.

molecular target: Rac GTPase-activating protein 1 (Homo sapiens) (UniProt Q9H0H5); experiment: blockers of MgcRacGAP-driven Rac1 GTP hydrolysis – biochemical, ADP Hunter fluorescence, primary and confirmatory, confirmation (AID 624330); conditions: MgcRacGAP-stimulated Rac1 GTP hydrolysis, at 30 µM, hits give high values, GST-tagged Rac1 F28L mutant substrate;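 note: fluorescence reports GDP produced by GAP-driven GTP hydrolysis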
Sequence (Q9H0H5 whole entry, looked up): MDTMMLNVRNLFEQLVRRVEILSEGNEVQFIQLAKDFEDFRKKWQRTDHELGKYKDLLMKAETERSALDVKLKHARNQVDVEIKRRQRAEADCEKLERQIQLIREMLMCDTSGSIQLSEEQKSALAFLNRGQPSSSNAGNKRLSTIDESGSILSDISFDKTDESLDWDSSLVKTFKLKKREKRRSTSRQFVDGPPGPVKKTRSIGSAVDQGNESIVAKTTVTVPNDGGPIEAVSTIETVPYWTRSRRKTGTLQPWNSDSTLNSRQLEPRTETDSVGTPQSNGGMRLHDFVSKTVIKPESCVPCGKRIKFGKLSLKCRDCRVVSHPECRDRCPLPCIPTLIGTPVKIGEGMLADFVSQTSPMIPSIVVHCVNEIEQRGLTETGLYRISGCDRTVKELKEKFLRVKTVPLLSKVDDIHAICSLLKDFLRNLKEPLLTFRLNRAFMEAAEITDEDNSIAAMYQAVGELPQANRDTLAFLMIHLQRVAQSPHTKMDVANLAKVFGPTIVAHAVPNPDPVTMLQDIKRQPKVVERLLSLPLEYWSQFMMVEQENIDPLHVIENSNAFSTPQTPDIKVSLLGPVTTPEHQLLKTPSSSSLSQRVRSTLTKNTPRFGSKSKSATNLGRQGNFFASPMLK

inhibition, inactive:
Oc1ccc(Cl)cc1C=Nc1ccc(Br)cc1 7.16%
COc1ccc(N=Cc2cc(Cl)ccc2O)cc1Cl 15.8%
c1ccc(C2=Nn3c(nnc3-c3ccco3)SC2)cc1 18%
Fc1ccc(C2=Nn3c(nnc3-c3ccco3)SC2)cc1 1.81%
CN(CC(=O)NCc1ccncc1)S(=O)(=O)c1cc(Cl)ccc1Cl 1.23%
COc1ccc(NC(=O)c2c[nH]c(=O)n(-c3ccc(C)c(C)c3)c2=O)cc1OC -10.4%
CC1=NN(c2ccccc2)C(=O)C1c1ccccc1 (centres undefined) 26.3%
CC1=NN(c2ccccc2)C(=O)C1(C)C 12.1%
COc1ccc(CNC(=O)CSc2nnc3c(n2)[nH]c2ccccc23)cc1 3.19%
Cc1ccc(NCCCn2cnc3c(OCc4ccccc4)ncnc32)cc1C 26.1%
CSc1ncnc2c1ncn2CCCNCCCc1ccccc1 17.5%
COc1ncnc2c1ncn2CCCNCc1ccccc1 20.3%
CSc1ncnc2c1ncn2CCCNCc1ccccc1 17.1%
CCOCCCNC(=O)c1cc(Cl)c(NC(=O)C2=C(C)OCCS2)cc1OC 9.37%
OCC[C@H]1C[C@@H](O)[C@H](O)[C@]2(CCc3ccccc3CO2)O1 -0.41%
CN1CCN(c2cc(N3CCN(C(=O)c4ccco4)CC3)c3c4c(onc24)-c2ccccc2C3=O)CC1 14.2%
CCN1CCN(c2cc(N3CCN(C(=O)c4ccco4)CC3)c3c4c(onc24)-c2ccccc2C3=O)CC1 25.5%
Cc1nc(NC(=O)CCCC(=O)Nc2nc(C)c(C)s2)sc1C 3.32%
CCc1cc(=O)oc2c(C)c(OC(C)C(=O)NCC3CCC(C(=O)O)CC3)ccc12 (centres undefined) 0.46%
CCN(C(=O)Cn1cc(C(=O)C(=O)N2CCOCC2)c2ccccc21)c1ccccc1 7.38%
O=C(O)COc1ccc2nsnc2c1Cl 6.84%
C=C(CC)C(=O)c1ccc(OCC(=O)O)c(Cl)c1Cl 4.69%
CN1CCN(C(=O)CN(CCc2ccccc2)S(C)(=O)=O)CC1 1%
CS(=O)(=O)Nc1cccc(C2=NN(C(=O)c3cccc([N+](=O)[O-])c3)C(c3cccs3)C2)c1 (centres undefined) 7.25%
CC1(C)CC(CC(=O)Nc2ccccn2)C(=O)O1 (centres undefined) 3.54%
Cc1ccc(Oc2ncccc2/C=N/O)cc1 5.93%
Cc1cc(Cl)ccc1OC(C)C(=O)OCC(=O)Nc1ccc2[nH]c(=O)[nH]c2c1 (centres undefined) 1.09%
CCN1C(=O)/C(=C\N(C)C)NC1=S 12%
CN(C)/C=C1\NC(=S)N(c2ccc(Cl)cc2)C1=O 17.9%
COc1ccc(N2C(=O)/C(=C/c3cccs3)NC2=S)cc1 9.24%
COc1ccc(N2C(=O)/C(=C/c3cccnc3)NC2=S)cc1 3.24%
Cc1cccc(C)c1NC(=O)C1CCN(S(C)(=O)=O)CC1 -16.2%
O=C(O)c1cc(O)c2c(c1)C(=O)c1cccc(O)c1C2=O 28.8%
O=C1C=C(O)c2cccc(O)c2C1=O 0.71%
CNC(=O)c1sc(=S)n(-c2ccc(OC)cc2)c1N 3.75%
Cc1cccc(-c2ncc(S(=O)(=O)C(C)(C)C)c(N)n2)c1 -7.62%
CC(=O)Nc1ccc(N(C(=O)CNC(=O)c2ccco2)C(C(=O)NCc2ccco2)c2ccccc2F)cc1 (centres undefined) 4.97%
Cc1cccc(C(=O)NC(C)c2ccc(-n3ccnc3)cc2)c1C (centres undefined) 5%
COc1ccc([N+](=O)[O-])cc1NC(=O)C(C)NNC(=O)c1cccc([N+](=O)[O-])c1 (centres undefined) 4.39%
CN(C)C=Nc1ccc2nn(-c3ccccc3)nc2c1 6.6%
CN(C)C=Nc1ccc(Cl)c(Cl)c1 2.39%
Cc1c(C(c2cc(O)ccc2O)c2c(C)n(C)n(-c3ccccc3)c2=O)c(=O)n(-c2ccccc2)n1C -9.5%
CCCN(C(=O)c1cccs1)c1c(N)n(Cc2ccccc2)c(=O)[nH]c1=O 4.88%
CSc1ncccc1C(=O)Nc1cc(C)ccn1 11.2%
COc1ccc(CC(=O)NCC2CCCN(Cc3ccc(F)c(OC)c3)C2)cc1 (centres undefined) -1.16%
CC1=C(C(=O)N2CCOCC2)CC(CC(=O)NC2CCCC2)C(=O)N1Cc1ccc(F)cc1 (centres undefined) 14.4%
COc1ccc(NC(=O)NNC(=O)COc2ccc3ccccc3c2)cc1 5.22%
COc1ccc(NC(=O)NNC(=O)COc2ccc3cc(Br)ccc3c2)cc1 9.2%
COc1ccc2cc(OCC(=O)NNC(=O)Nc3ccc(OC)c(OC)c3)ccc2c1 17.7%
COc1cccc(NC(=O)NNC(=O)COc2ccc3ccccc3c2)c1 2.17%
COc1ccc(C(=O)N2CCNC(=O)C2CC(=O)Nc2cccc(Cl)c2Cl)cc1 (centres undefined) -0.3%
O=Cc1cn(-c2ccccc2)nc1-c1cccc([N+](=O)[O-])c1 6.3%
COc1ccc(C2NN=C(c3ccc(C)cc3)S2)cc1 (centres undefined) 7.81%
COc1ccc(C2NN=C(c3ccc(C)cc3)S2)cc1OC (centres undefined) -0.47%
COc1ccc(NC(=O)CC2C(=O)NCCN2C(=O)c2ccccc2)cc1 (centres undefined) 6.95%
CC(=O)N(C(C)=O)c1nc(-c2ccccc2)cn1/N=C/c1ccccc1 7.71%
Nc1nc(-c2ccccc2)cn1/N=C/c1ccccc1 3.51%
Cc1ccc(S(=O)(=O)CCC(=O)Nc2nc(-c3cccnc3)cs2)cc1 -10.2%
CCCc1nn2c(=O)cc(CSCC(=O)Nc3ccc(OC)cc3)nc2s1 1.76%
Cc1nnc(N2C(=O)C(O)=C(C(=O)c3ccco3)C2c2cccc3ccccc23)s1 (centres undefined) 7.61%
CC(C)(O[C@@H]1O[C@H](CO)[C@@H](O)[C@H](O)[C@H]1O)[C@H]1Cc2cc3ccc(=O)oc3cc2O1 3.49%
O=C(CNS(=O)(=O)c1ccccc1)N/N=C\c1ccc(Cl)cc1 7.25%
CC(=O)Nc1ccc(/C=N/NC(=O)CNS(=O)(=O)c2ccccc2)cc1 9.41%
O=C(CNS(=O)(=O)c1ccc([N+](=O)[O-])cc1)N/N=C\c1ccc(O)cc1 20.8%
O=C(CNC(=O)c1ccccc1Br)N/N=C/c1cccnc1 7.98%
O=C(N/N=C/c1ccc(Br)cc1)c1cc[n+](Cc2ccccc2)cc1 4.25%
O=C(N/N=C/c1ccc(OCc2ccccc2)cc1)c1cc[n+](Cc2ccccc2)cc1 13.8%
CC(=O)Nc1ccc(/C=N\NC(=O)CNS(=O)(=O)c2ccc([N+](=O)[O-])cc2)cc1 9.49%
O=C(CNC(=O)c1ccccc1Br)N/N=C/c1ccccc1O 5.07%
COc1cc(C2N(c3cc(C)on3)C(=O)C3CCCN32)cc(OC)c1OC (centres undefined) 4.47%
CCOC(=O)C(=O)/C(=C\N(C)C)c1onc(-c2c(F)cccc2Cl)c1C(=O)OC 4.69%
CSc1nc(C)cc(OCC#N)n1 5.78%
Cc1cccc(NC(=S)N2CCN(S(=O)(=O)c3ccc(F)cc3)CC2)c1 8.03%
CCCCCCN1C[C@@H](n2cc(COC(=O)c3ccccc3)nn2)[C@H](O)C[C@@H]1c1ccc(Cl)cc1 8.49%
Nc1ccc(-c2cn3cccnc3n2)cc1 -4.77%
COc1cccc(N2CCN(C(=O)CCc3nnc4ccc(N5CCCC5)nn34)CC2)c1 18%
O=C(COc1ccc(Cl)cc1)Nc1cc(S(=O)(=O)N2CCCCC2)ccc1N1CCCCC1 -10.3%
C=CCNC(=O)c1snnc1-c1ccccc1 5.75%
O=C(C[n+]1ccccc1)N/N=C/c1ccc(Br)cc1 -2.09%
O=C(Cn1cnc([N+](=O)[O-])n1)N/N=C/c1cc(Cl)ccc1O 11.2%
O=C(Cn1cnc([N+](=O)[O-])n1)N/N=C/c1ccccc1O 4.85%
O=C(C[n+]1ccccc1)N/N=C/c1ccc(C(=O)O)cc1 2.14%
CCN(CC)c1ccc(/C=N/NC(=O)Cc2cccs2)cc1 18.5%
COc1ccc(/C=N/NC(=O)Cc2cccs2)cc1 3.05%
CCOc1ccc(NC(=O)COc2cccc3cccnc23)cc1S(=O)(=O)N1CCCC1 5.24%
CC(C)c1[nH]nc2c1C(c1cccs1)C(C#N)=C(N)O2 (centres undefined) 8.28%
CC(C)(C)S(=O)(=O)c1cnc2c(S(=O)(=O)c3ccccc3)cnn2c1N -3.04%
N#CCC(=O)Nc1ccc(C(=O)OCC(=O)N=c2sccn2Cc2ccccc2Cl)cc1 5.66%
CCOC(=O)c1c[nH]c(=O)c(Br)c1O 4.86%
COc1ccc(NS(=O)(=O)c2cc(NC(=O)c3ccco3)ccc2N2CCCC2)cc1 -4.14%
O=C(COC(=O)COc1ccccc1)Nc1ncc([N+](=O)[O-])s1 11.1%
COc1ccc(C(=O)OCC(=O)Nc2ncc([N+](=O)[O-])s2)cc1OC 21.6%
C/C(=N\OC(=O)Nc1ccc(Cl)cc1)c1ccc(F)c(F)c1 6.77%
CCOC(=O)N1CCN(C(=O)Cc2cccs2)CC1 9.5%
